From PubChem BioAssay
Rows were chosen to be rich in hits. Some 4.9% of all compounds tested hit in one or more screens of this group.
NLRP3 yeast inh: NALP3 inflammasome inhibitors in reconstituted yeast, primary screen, luminescence, uHTS; Yeast reconstituted NLRP3/ASC/caspase-1, beta-gal luminescence, 24 h; 0.39% of 330,000 active; inhibition, % at 10 µM;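 active = inhibition of 50% or more; inactive = inhibition below 50%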;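 note: plate controls were induced DMSO wells for no effect and uninduced yeast grown without galactose for full effect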
tim23-1 inh: growth inhibitors of tim23-1 mutant yeast, primary screen, luminescence, uHTS; S. cerevisiae tim23-1 growth, BacTiter-Glo luminescence, 24 h; inhibition, % at 20 µM; 1.3% of 330,000 active; AID 463212, 2010;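 active = growth inhibition of the mutant yeast at or above 50%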;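 note: temperature-sensitive mutant grown at 25 °C; plate controls were DMSO-treated mutant yeast for no effect and medium wells lacking yeast for full effect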
SKKanGAS inh: S. pyogenes SKKanGAS growth inhibitors in kanamycin, primary screen, streptokinase expression inhibitor project, SKKanGAS strain, BacTiter-Glo luminescence. 1.3% of 300,000 active. 6 h. inhibition, % at 7.5 µM;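 active = mean replicate score, as percent of positive control median, at least 50; inconclusive = mean below 50 but one replicate at or above 50; inactive = mean and every replicate below 50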;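 note: strain carries kanamycin resistance gene driven by streptokinase promoter and grows in 40 µg/ml kanamycin; loss of luminescence reflects streptokinase promoter inhibition or plain growth inhibition; 0% = median of DMSO wells and 100% = positive control at its reference dose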
TIM10 inh: growth inhibitors of isogenic TIM10 control yeast, primary screen, counter-screen for tim10-1 yeast inhibitor project, luminescence, uHTS | S. cerevisiae TIM10 strain growth, BacTiter-Glo luminescence, 24 h | inhibition, % at 10 µM | 1.4% of 330,000 active | AID 463195, 2010;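 active = inhibition of 40% or more at the single tested concentration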;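 note: wild-type TIM10 isogenic control strain grown at permissive 25 °C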
NALP1 inh: NALP1 inflammasome inhibitors in reconstituted yeast, colorimetric, S. cerevisiae, triplicate retest; S. cerevisiae NALP1/ASC/caspase-1 growth, X-gal OD620, 72 h; inhibition, % at 10 µM; 0.61% of 280,000 active; AID 2071, 2009; in the data active = inhibition mostly above about 24%, no sharp cut-off; inactive = mostly below about 32%
tim10-1 inh: growth inhibitors of tim10-1 mutant yeast, primary screen, luminescence, uHTS; S. cerevisiae tim10-1 ts strain growth, BacTiter-Glo, 24 h; inhibition, % at 20 µM; 2.2% of 330,000 active; AID 463190, 2010;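 active = inhibition of at least 40%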;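 note: mutant grown at 25 °C; 0% = DMSO wells with yeast and 100% = wells holding no yeast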
* marks the source's active call; other numbers are inactive results; ? = inconclusive; . = no result given.

SMILES | NLRP3 yeast inh | tim23-1 inh | SKKanGAS inh | TIM10 inh | NALP1 inh | tim10-1 inh
N/C(=N\OC(=O)c1ccc([N+](=O)[O-])cc1)c1ccc(Br)cc1 | 17 | 32 | -5 | 10 | 14 | 9
O=C(COC(=O)c1ccc(O)cc1O)c1ccc2c(c1)OCO2 | 5 | 2 | 52* | 6 | 17 | -11
COc1ccc(NC(=O)NNC(=O)COc2ccc3cc(Br)ccc3c2)cc1OC | -7 | 24 | 0 | 11 | 30* | 11
CCOC(=O)c1nn(-c2ccccc2Cl)c(=O)cc1OCC(=O)Nc1cccc(OC)c1 | 13 | 15 | 53* | -4 | . | 7
C=CCc1cccc(/C=N/NC(=O)C(=O)Nc2ccc(C)cc2)c1O | 13 | -5 | 70* | -20 | 3 | 1
CCN(C(=O)c1ccc(N2CC3CC(C2)c2cccc(=O)n2C3)c(NC(=O)c2ccncc2)c1)c1cccc(C)c1 (stereo unspecified) | -15 | 5 | -3 | 0 | 10 | 6
Cc1nc(Nc2cccc(Cl)c2)c2oc3ccccc3c2n1 | 13 | 43 | 21 | 33 | 4 | 32
CCc1nc(SCC(=O)N2c3ccccc3CC2C)c2c(C)c(C)sc2n1 (stereo unspecified) | 22 | 22 | 50* | -2 | 19 | -2
O=C(NNC(=O)c1cc(-c2ccc(Cl)c(Cl)c2)nc2ccccc12)Nc1ccccc1 | 9 | 4 | 76* | 10 | -7 | 10
O=C(CCc1ccccc1)Nc1nnc(-c2ccc3c(c2)OCCO3)o1 | 1 | 8 | 10 | -2 | -18 | 3
Cc1ccc(NC(=S)N=Nc2c(O)[nH]c3ccccc23)cc1 | 22 | 5 | 73* | 17 | 12 | 38
CC(C)[C@H](NC(=O)c1ccccc1Cl)C(=O)Nc1nc(-c2ccccn2)cs1 | -11 | 35 | 79* | 17 | -34 | 19
O=C(Nc1nnc(SCc2ccccc2Cl)s1)C1COc2ccccc2O1 (stereo unspecified) | 17 | 38 | 69* | 32 | -3 | 36
Cc1ccc(O)c(NC(=S)NC(=O)c2ccc(-c3ccc(Cl)cc3)o2)c1 | 34 | 23 | 96* | 1 | . | 15
CCn1c(CCCOc2ccc(Cl)cc2Cl)n[nH]c1=S | 18 | 38 | 2 | 31 | -4 | 17
Cc1ccc2c(=O)cc(C(F)F)oc2c1 | 2 | -1 | 2 | -22 | 41* | -25
CSCCC(NS(=O)(=O)c1ccccc1)C(=O)OC(C)C(=O)Nc1ccc(Cl)cn1 (stereo unspecified) | 8 | 15 | . | -1 | . | 2
COC(=O)C1CCN(Cc2ccc(OCCCN3CCN(c4ccc([N+](=O)[O-])cc4)CC3)cc2)CC1 | 37 | -260 | -2 | -116 | 26* | -112
Cc1ccc(NC(=O)COC(=O)C2CCC2)cc1S(=O)(=O)N1CCOCC1 | 9 | 10 | . | -4 | . | 7
O=C1c2ccccc2C2=Nc3ccccc3SC(c3cccc(F)c3)C12 (stereo unspecified) | -10 | 36 | 79* | 33 | 0 | 21
O=C(/C=C/c1ccccc1)NC(NC(=S)Nc1cccc(Cl)c1)C(Cl)(Cl)Cl (stereo unspecified) | 6 | -8 | 101* | 5 | 8 | 2
Cn1c(NCc2ccco2)nc2c1c(=O)n(Cc1ccc(Cl)c(Cl)c1)c(=O)n2C | 16 | 6 | 59* | 32 | 18 | 12
CCN(CC)c1ccc(/C=N/Nc2nc3ccccc3[nH]2)c(O)c1 | 10 | 44 | 94* | 24 | 4 | 17
CCc1cc2c(COC(=O)c3cc(S(=O)(=O)N4CCOCC4)ccc3F)cc(=O)oc2cc1O | 18 | 12 | . | 8 | . | 13
COC(=O)C1CCN(S(=O)(=O)CCNC(=O)c2ccc3c(c2)OCO3)CC1 | 12 | 13 | -4 | 1 | . | 6
SMILES | NLRP3 yeast inh | tim23-1 inh | SKKanGAS inh | TIM10 inh | NALP1 inh | tim10-1 inh
Cc1cccc(C)c1NC(=S)N/N=C/c1ccc(OCCC(C)C)cc1 | 23 | -6 | 67* | 16 | -4 | 27
CC(Sc1nnnn1C)C(=O)NC1CCCC1 (stereo unspecified) | 6 | -3 | . | -7 | . | 2
O=c1[nH]cc(F)c(=O)[nH]1 | . | . | -6 | . | 116* | .
OC(COc1ccc(F)cc1Cl)CN1CCC(Cc2ccccc2)CC1 (stereo unspecified) | 47 | -239 | 7 | -119 | 42* | -135
S=c1[nH]nc(-c2ccncc2)n1/N=C/c1cn(-c2ccccc2)nc1-c1ccccc1 | 32 | -2 | 51* | 9 | 5 | -2
CCCc1cc(C(=O)N2CCN(C(c3ccccc3)c3ccccc3)CC2)no1 | 16 | 23 | 17 | 27 | 30 | 26
O=C(O)c1ccc(-n2nc(C(F)(F)F)c3c2-c2ccoc2CC3)cc1 | -4 | 14 | -2 | 3 | 10 | 16
Cc1ccc(C(=O)NC(Cc2ccccc2C(F)(F)F)C(=O)O)cc1 (stereo unspecified) | . | 39 | . | -5 | . | 15
CSCc1nnc(NC(=O)c2ccc(S(=O)(=O)N(CC(C)C)CC(C)C)cc2)o1 | . | . | 80* | . | 22 | .
CC(C)(C)n1nnnc1C(c1cccnc1)N1CCN(c2cccc(C(F)(F)F)c2)CC1 (stereo unspecified) | -16 | -83 | 2 | -51 | 9 | -26
COc1ccc([C@H]2C(C(=O)O)=C[C@@H](CC3CCCC3)N2S(=O)(=O)c2ccc(C)cc2)cc1OC | 0 | 2 | . | 2 | . | -4
CC(C)c1ccc(NS(=O)(=O)c2ccc(Cl)nc2)cc1 | 4 | 22 | -1 | 17 | 22 | 4
OCC1(CC2CCCCO2)CCN(C/C=C/c2ccccc2)CC1 (stereo unspecified) | 11 | 0 | 3 | -10 | 39* | -9
CCOc1cc(C(=O)Oc2cc(C)[nH]c(=O)c2[N+](=O)[O-])cc(OCC)c1OCC | 20 | -2 | -3 | 0 | -2 | -10
Cc1cc(NC(=O)CN(C)S(=O)(=O)c2cnc[nH]2)ccc1Br | -5 | 9 | 4 | -2 | 22 | -7
O=C(Nc1nc(-c2ccccc2)c(-c2ccccc2)o1)c1ccc(F)cc1 | -39 | 23 | 101* | 35 | -3 | 33
CCOC(=O)CSc1nc2ccc(N)cc2s1 | 6 | 3 | 2 | 3 | 22 | -3
O=c1c2ccccc2c(-c2ccccc2)nn1Cc1c(Cl)cccc1Cl | 29 | 10 | 75* | -1 | 35 | 23
Cc1cccc(C)c1-n1cccc1/C=C1\SC(=S)N(c2cccc(C(=O)O)c2)C1=O | 29 | 21 | 111* | 2 | 17 | -54
C=C(C)COc1ccc(-c2n[nH]c(C)c2-c2ccc(Br)cc2)c(O)c1 | 14 | 48 | 99* | 29 | 13 | -41
CC1=C(C#N)c2nc(N)c(C#N)c(C)c2/C1=C\c1ccc(-c2ccccc2C(=O)O)o1 | . | . | 8 | . | -12 | .
